ClpP mod = qHTS Assay for Activators of ClpP; 340,000 compounds, 1.9% hits; Potency, µM (titrated, usually from 57.5 µM), inactives show at the top dose activity change, negative = active; purified B. subtilis ClpP, FRET peptide cleavage, 20 min; active = well fitted falling curve with a large enough effect; inconclusive = small, poorly fitted or top-dose-only effect; inactive = no such curve, though single readings can be large or run the other way; also: the source files actives as falling curves though it sought activators and does not explain the sign; nearly all actives have a fitted effect of over 65% in size
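FRET quenching reversal measured ClpP activation: 10 microg/mL B. subtilis ClpP at pH 8 with the FRET-FV decapeptide, read at 430 nm after 320 nm excitation. The 20-min minus 0-min signal was scaled between DMSO/no-enzyme wells and ADEP (5.8 microM final).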
TDP1 cell CPT = qHTS for Inhibitors of human tyrosyl-DNA phosphodiesterase 1 (TDP1): qHTS in cells in presence of CPT; chicken DT40 Tdp1-/-;hTDP1 cells + 20 nM CPT, ATP luminescence, 48 h; Potency, µM (titrated, usually from 46.2 µM), inactives show at the top dose activity change, negative = growth inhibition, actives largely listed as inhibitors; 420,000 compounds, 12% hits; also: % is scaled to controls: 0 for no effect and ±100 for the full control effect; nearly all actives have a fitted effect of over 55% in size
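Cell growth measured by CellTiter-Glo luminescence after a minimum 48 h, 37 C compound exposure with 20 nM CPT in Tdp1-knockout DT40 cells stably expressing hTDP1, seeded 400/well; qHTS titration format.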
DT40 TDP1 no CPT = qHTS for Inhibitors of human tyrosyl-DNA phosphodiesterase 1 (TDP1): qHTS in cells in absence of CPT | DT40 Tdp1-/- hTDP1 cells, no CPT, ATP luminescence, 48 h | Potency, µM (top dose mostly 46.2 µM), for the others: at the top dose activity change, negative = growth inhibition, actives largely listed as inhibitors | 420,000 compounds, 15% hits | AID 686978, 2013; also: % is scaled to controls: 0 for no effect and ±100 for the full control effect; nearly all actives have a fitted effect of over 55% in size
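Chicken DT40 Tdp1-/- cells complemented with human TDP1, screened without camptothecin (DMSO vehicle only), 400 cells/well. Compounds pin-transferred, cells incubated at 37 °C for at least 48 hr. Growth read as ATP-dependent luminescence (CellTiter-Glo, 30 min at RT).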
TDP1 inh = qHTS Assay for Inhibitors of Tyrosyl-DNA Phosphodiesterase (TDP1) | Tyrosyl-DNA phosphodiesterase 1 (Homo sapiens), Q9NUW8 | recombinant TDP1, AlphaScreen DNA substrate cleavage | Potency, µM (top dose mostly 130 µM), without a hit: top-dose activity change, negative = inhibition, usual class: inhibitors | 350,000 compounds, 0.28% hits; also: % is scaled to controls: 0 for no effect and ±100 for the full control effect; nearly all actives have a fitted effect of over 40% in size
Target sequence (Q9NUW8 whole entry, looked up): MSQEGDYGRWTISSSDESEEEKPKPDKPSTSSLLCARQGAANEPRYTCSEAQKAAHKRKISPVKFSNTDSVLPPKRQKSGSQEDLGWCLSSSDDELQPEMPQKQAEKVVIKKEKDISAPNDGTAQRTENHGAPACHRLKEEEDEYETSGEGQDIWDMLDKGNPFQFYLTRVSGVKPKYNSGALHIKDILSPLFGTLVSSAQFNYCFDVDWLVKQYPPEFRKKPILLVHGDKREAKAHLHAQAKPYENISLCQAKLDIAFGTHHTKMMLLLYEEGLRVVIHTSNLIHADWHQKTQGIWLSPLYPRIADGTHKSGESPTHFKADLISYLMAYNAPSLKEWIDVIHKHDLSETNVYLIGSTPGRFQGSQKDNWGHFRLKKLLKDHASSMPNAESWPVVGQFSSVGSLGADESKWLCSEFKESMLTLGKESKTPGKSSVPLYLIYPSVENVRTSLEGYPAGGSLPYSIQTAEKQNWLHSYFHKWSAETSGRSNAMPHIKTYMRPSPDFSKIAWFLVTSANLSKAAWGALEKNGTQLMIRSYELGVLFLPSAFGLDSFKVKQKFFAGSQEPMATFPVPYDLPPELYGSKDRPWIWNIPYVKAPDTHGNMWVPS
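AlphaScreen read-out: signal falls as enzyme removes the 3' tyrosine-FITC from a 5'-biotinylated DNA oligo (15 nM, 5 min, RT). Enzyme was E. coli-made recombinant Tdp1 at 1 nM, exposed to compound for 15 min beforehand; beads 10 ug/ml, 10 min.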
* = called active by the depositor; ? = inconclusive; · = not tested or not shown; [ ] = another dose, or the depositor's remark. The list is not random: actives were taken first. Their share in the collection is about 17%. Unless noted, calls follow the shape of the dose curve; as a rule, active = well fitted curve in the direction sought with a large enough effect; inconclusive = small, poorly fitted or top-dose-only effect, or another doubt; inactive = no such curve, though single readings can be large; an effect the other way counts as inactive or inconclusive. Potency is read from the fitted curve at half-maximal effect.

SMILES	ClpP mod	TDP1 cell CPT	DT40 TDP1 no CPT	TDP1 inh
COC(=O)c1c(-c2ccc(Cl)cc2)noc1N1CCN(c2cccc(OC)c2)CC1	-9%	16µM*	5.8µM*	5%
COC(=O)c1cccc(NC(=O)CSc2nc3cccnc3n2C)c1	0%	?	16µM*	5%
COc1ccc(CNC(=O)COC(=O)c2cccn2C)cc1	-4%	16%	13%	-13%
CCn1c(CNc2nc3ccccc3n2C(C)C)nc2ccccc21	-1%	15µM*	10µM*	3%
CCOC(=O)C1CCN(S(=O)(=O)c2ccc(CC)cc2)CC1	1%	21µM*	?	11%
COc1ccc(NC(=O)C(=O)NCC2(c3ccc(OC)c(OC)c3)CCCC2)cc1	0%	-28%	?	0%
O=C(CSc1ncccn1)NCC1Cc2cccc(-c3ncccn3)c2O1 (centres undefined)	·	7%[9.04 µM]	8%	·
CCn1nc([N+](=O)[O-])c(C(C#N)c2nc3ccccc3n2C)c(Cl)c1=O (centres undefined)	-2%	?	?	11%
Cc1[nH]n(-c2ccccc2)c(=O)c1/C=N/N1C(=O)c2cccc3cccc(c23)C1=O	·	?	16µM*	8%
OCCCn1c(CCCNc2nc(-c3cccc(Br)c3)cs2)nc2cc(Cl)c(N3CCCCC3)cc21	-3%	?	16µM*	·
Cc1cc(NC(=O)Cc2ccsc2)ccc1Br	-2%	-13%	-11%	·
CCCc1cc(C(=O)Nc2ccc(CC)cc2)no1	·	2%	7%	0%
CCCCOc1ccc(C(=O)Nc2ccc(CN3CCOCC3)cc2)cc1	0%	13µM*	?	·
CCc1cc2c(=O)c(-c3nc4ccccc4n3C)coc2c(CN2CCOCC2)c1O	·	?	?	-4%
Cc1cccc(Cn2c(CN3CCC(C(=O)NCCc4ccccc4)CC3)cc3ccccc32)c1	-6%	?	18µM*	2%
CC(=O)c1nnn(-c2c(F)cccc2F)c1C	2%	-5%	-11%	-3%
CCN(Cc1ccccc1)C(=O)c1cc2ccc3cccnc3c2[nH]1	0%	?	18µM*	1%
CC(C)n1ncc2c(C(=O)O)cc(C3CC3)nc21	3%	?	4%	6%
O=c1[nH]c2ccccc2c(O)c1-c1cc2ccccc2oc1=O	·	·	·	0%
O=C1C2C3C=CC(CC3)C2C(=O)N1c1ccccc1 (centres undefined)	-2%	4%	?	·
CCOC(=O)[C@]12CCC=C1N(Cc1ccc(Cl)cc1Cl)C(=O)[C@H](CC(=O)N1CCC(c3ccccc3)CC1)C2	2%	?	18µM*	·
Cc1ccc(/C=N/NC(=O)c2nnn(-c3nonc3N)c2-c2ccc3c(c2)OCO3)s1	-2%	-11%	-21%	1%
CCc1ccccc1NC(=O)Cn1nc(CC)n2c(cc3sccc32)c1=O	-2%	-21%	?	-4%
O=C1/C(=C/c2ccc(O)c(O)c2)Oc2ccccc21	·	·	·	21%
COc1ccc(NCc2cc3cc4c(cc3n(CC(=O)Nc3ccc(F)cc3)c2=O)OCCO4)cc1	16%	·	·	0%
SMILES	ClpP mod	TDP1 cell CPT	DT40 TDP1 no CPT	TDP1 inh
CCc1nc2c(OCc3ccccc3)cccn2c1N(Cc1ccccc1)C(C)=O	-1%	18µM*	?	·
COc1cc2ncnc(NCCc3ccccc3)c2cc1OC	-19%	13µM*	9.2µM*	3%
COc1ccccc1-c1cnc(C(O)c2cccc(C)c2C)[nH]1 (centres undefined)	-4%	15µM*	16µM*	·
Cc1cc(C(=O)Nc2ccncc2)ccc1[N+](=O)[O-]	4%	?	15µM*	·
Cc1ccc2cc(CN(CCN(C)C)C(=S)Nc3ccccc3)c(=O)[nH]c2c1C	·	?	21µM*	4%
COc1ccccc1Nc1nn2c(=O)c3ccc(C(=O)NC4CCCCC4)cc3nc2s1	-65%	2.3µM*	3.7µM*	3%
CC(C)N1CCc2c(sc(NC(=O)c3ccc(C(=O)c4ccccc4)cc3)c2C(N)=O)C1	-3%	?	23µM*	5%
CCCNC(=O)COCc1cc(-c2ccc(F)cc2)on1	-3%	-20%	?	2%
Cc1ccccc1/C=C1\CCCc2ccccc2C1=O	-1%	-21%	-26%	2%
Cc1cccc(COCCN2CCN(S(=O)(=O)c3ccccc3)CCC2=O)c1	1%	-21%	-22%	·
O=C(NCc1ccc(Cl)cc1)[C@@H]1CCCN1S(=O)(=O)c1ccc(Cl)cc1	-2%	?	?	-2%
O=C(/C=C/c1ccc([N+](=O)[O-])cc1)NCCc1ccccc1	1%	?	?	3%
COc1ccccc1NC(=O)CNC(=O)CC12CC3CC(CC(C3)C1)C2	-11%	1.6µM*	-70%	-9%
COCCn1c(=O)c(-c2cccc(C#N)c2)nc2cnc(Oc3cccc(Cl)c3)nc21	·	-16%	16%	·
COc1ccc(N2CCN(C(=O)CN3C(=O)COc4ccc(S(=O)(=O)N5CCC(C)CC5)cc43)CC2)cc1	2%	·	·	9%
Cc1ccc(S(=O)(=O)Nc2ccccc2C(=O)N2CCCCC2C)c(C)c1NS(C)(=O)=O (centres undefined)	·	-12%	-21%	12%
CC1(C)CC(=O)c2cc(OCC(=O)N3CCCCCC3)ccc2O1	28µM*	-26%	4%	7%
Cc1ccccc1Cn1c2ccccc2c2cnn(CC(=O)NC3CCCCCC3)c(=O)c21	-19%	12µM*	10µM*	0%
O=C1Cc2ccccc2C(c2ccc(Br)cc2)N1 (centres undefined)	-1%	?	?	6%
CC1(C)CC(NCCN2CCN(C3=CC(=C(C#N)C#N)CC(C)(C)C3)CC2)=CC(=C(C#N)C#N)C1	1%	18µM*	13µM*	5%
O=C(NC(=S)N1CCN(c2ccc([N+](=O)[O-])cc2)CC1)c1ccccc1F	-2%	?	21µM*	7%
COc1cc(NS(=O)(=O)c2ccc3c(c2)CC(=O)N3)cc(OC)c1OC	-3%	-2%	-2%	2%

From PubChem
